TDP1 cell CPT: DT40-hTDP1 cell growth loss with CPT | chicken DT40 Tdp1-/-;hTDP1 cells + 20 nM CPT, ATP luminescence, 48 h | AID 686979 | hit rate 12% among 420,000 | Potency, µM (highest dose often 46.2 µM), actives largely listed as inhibitors; also: nearly all actives have a fitted effect of over 55% in size
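Chicken DT40 Tdp1-/- cells stably complemented with human TDP1 were seeded at 400 cells/well in medium containing 20 nM camptothecin, exposed to pin-transferred compounds, and grown at 37 °C for at least 48 hr. Viability was read as ATP luminescence.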
HT1080 IDH1KD tx: HT-1080 IDH1 knockdown cell toxicity (counter line); HT-1080 IDH1 knockdown viability, ATP luminescence, 48 h; Potency, µM (top dose mostly 46.1 µM), hits mostly cytotoxic; hit rate 2% among 360,000
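IDH1KD HT-1080 cells, 750/well, RPMI + 5% FBS; compound pinned after 2 h settling; 48 h, 37 °C; CellTiter-Glo luminescence; % activity normalised to DMSO and no-cell wells; curves fitted, classed by r2 and efficacy.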
KB-3-1 tox: kills parental KB-3-1 adenocarcinoma cells; Potency, µM (series often up to 46.1 µM), actives largely listed as cytotoxic; KB-3-1 viability, CellTiter-Glo ATP luminescence, 72 h; hit rate 1.4% among 400,000; also: nearly all actives have a fitted effect of over 60% in size
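Luminescent ATP read-out (CellTiter-Glo) measures survival of drug-naive KB-3-1 cells after 72 h compound exposure at 37 °C. Titration series was screened from lowest to highest concentration, with DMSO vehicle plates as background controls.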
KB-V1 MDR tox: KB-V1 MDR subline cytotoxicity; KB-V1 MDR cells viability, CellTiter-Glo, 72 h; Potency, µM (top dose mostly 46.1 µM), actives largely listed as cytotoxic; hit rate 3.4% among 400,000; also: nearly all actives have a fitted effect of over 60% in size
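Luminescent ATP read-out (CellTiter-Glo, 10 min) measures survival of drug-selected KB-V1 MDR cells after 72 h, 37 degrees C compound exposure. Medium: phenol-red-free DMEM, 10% FBS. Values from fitted concentration-response curves.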
HT1080-NT tox: kills 2HG-producing HT-1080-NT fibrosarcoma cells | HT-1080-NT fibrosarcoma viability, CellTiter-Glo ATP luminescence, 48 h | Potency, µM (top dose mostly 46.1 µM), hits mostly cytotoxic | hit rate 1.6% among 360,000 | AID 686970;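 also: NT is the 2HG producing partner of a matched IDH1 knockdown line; nearly all actives have a fitted effect of over 55% in size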
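Fibrosarcoma NT cells, 750 per well in 5% FBS RPMI, were exposed to compound for 48 hours. Viability: CellTiter-Glo luminescence.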
DT40 TDP1 no CPT: qHTS for Inhibitors of human tyrosyl-DNA phosphodiesterase 1 (TDP1): qHTS in cells in absence of CPT. DT40 Tdp1-/- hTDP1 cells, no CPT, ATP luminescence, 48 h. Potency, µM (titrated, usually from 46.2 µM), usual class: inhibitors. AID 686978, 2013. hit rate 15% among 420,000; also: nearly all actives have a fitted effect of over 55% in size
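No-CPT arm: Tdp1-/-;hTDP1 DT40 cells (400/well) plus compounds, incubated ≥48 hr at 37 °C. Readout CellTiter-Glo luminescence.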
Each line names hits and unclear results; the compound was inactive in the other large screens. The list is not random: actives were taken first. Their share in the collection is about 19%. Calls follow the shape of the dose curve; as a rule, active = well fitted curve in the direction sought with a large enough effect; inconclusive = small, poorly fitted or top-dose-only effect, or another doubt; inactive = no such curve, though single readings can be large; an effect the other way counts as inactive or inconclusive.

O=C(COC(=O)c1ccc(N2CCCC2=O)cc1)c1ccccc1	none
COc1ccc(S(=O)(=O)N(CC(=O)N2CCN(C)CC2)c2ccc(C)cc2)cc1OC	KB-V1 MDR tox inconclusive
CC(=O)OC[C@H]1O[C@@H](Sc2cccc3cccnc23)[C@H](OC(C)=O)[C@@H](OC(C)=O)[C@@H]1OC(C)=O	TDP1 cell CPT inconclusive, DT40 TDP1 no CPT inconclusive
CC(C)(C)C(=O)Nc1nc2nc(-c3ccccc3)cc(=O)n2[nH]1	none (no result: HT1080 IDH1KD tx, HT1080-NT tox)
CCCN1C2CCCC1CC(NC(=O)c1cc(OC)cc(OC)c1)C2 (configuration not stated)	none
COc1cc(CNc2ncc(-c3ccc(Br)cc3)n2C)cc(OC)c1OC	TDP1 cell CPT 10µM, DT40 TDP1 no CPT inconclusive
O=C(Cn1cc(S(=O)(=O)Cc2cccc(Cl)c2)c2ccccc21)Nc1ccccc1Cl	KB-3-1 tox inconclusive (no result: HT1080 IDH1KD tx, HT1080-NT tox)
CCOC(=O)Cc1ccc(NC(=O)N2CCC(CN3CCC(C)CC3)CC2)cc1	none (no result: HT1080 IDH1KD tx, HT1080-NT tox)
CCN1C(=O)C(CC(=O)Nc2ccc(OC)cc2)N(CCCN2CCN(c3ccc(OC)cc3)CC2)C1=S (configuration not stated)	TDP1 cell CPT 20.6µM, HT1080-NT tox inconclusive, DT40 TDP1 no CPT 16.4µM
O=C(NCCc1ccccc1)C(=O)NCC1CCCN1S(=O)(=O)c1cccs1 (configuration not stated)	TDP1 cell CPT 23µM, KB-3-1 tox inconclusive, KB-V1 MDR tox inconclusive, DT40 TDP1 no CPT inconclusive
O=C(Nc1ccc2c(c1)OCCO2)C(c1ccnc2ccccc12)n1c(=O)c(-c2ccco2)nc2ccccc21 (configuration not stated)	TDP1 cell CPT 7.3µM, DT40 TDP1 no CPT 15µM
CCn1c(SCC(=O)N/N=C/c2c[nH]c3ccccc23)nnc1-c1ccc(Cl)cc1	TDP1 cell CPT inconclusive, HT1080 IDH1KD tx inconclusive, KB-3-1 tox inconclusive, DT40 TDP1 no CPT inconclusive
CN(C)c1ccc(/C=C/N2C=CCc3c2ccc2ccccc32)cc1	TDP1 cell CPT 0.0794µM, KB-3-1 tox 0.581µM, KB-V1 MDR tox inconclusive, DT40 TDP1 no CPT 0.0891µM (no result: HT1080 IDH1KD tx, HT1080-NT tox)
CCOc1ccc(/C=N/NC(=O)c2ccc(Cn3cc([N+](=O)[O-])cn3)o2)cc1	none
Cc1cc(C)cc(NC(N)=S)c1	TDP1 cell CPT inconclusive
Cc1cc(C)c(S(=O)(=O)NCC(c2ccco2)N2CCN(c3ccccc3)CC2)c(C)c1 (configuration not stated)	TDP1 cell CPT 23µM, DT40 TDP1 no CPT 26µM (no result: HT1080 IDH1KD tx, KB-3-1 tox, KB-V1 MDR tox, HT1080-NT tox)
CCOc1ccc(N(Cc2cc3cc(OC)ccc3[nH]c2=O)C(=O)C2CCCO2)cc1 (configuration not stated)	TDP1 cell CPT inconclusive, DT40 TDP1 no CPT 18µM
CN(Cc1ccccc1)C(=O)c1cc2ccccc2o1	none
COc1ccc(C2/C(=C(/O)c3ccccc3)C(=O)C(=O)N2c2ccccn2)cc1 (configuration not stated)	HT1080-NT tox inconclusive
CC(C)c1ccc(NC(=O)c2cc3c(=O)[nH]c4ccccc4c3n2C)cc1	TDP1 cell CPT 6.51µM, KB-V1 MDR tox inconclusive, DT40 TDP1 no CPT 14.6µM (no result: HT1080 IDH1KD tx, HT1080-NT tox)
c1cc2c3c(cccc3c1)-c1cnccc1-2	none
Nc1nonc1-n1nnc(C(=O)N/N=C/c2ccco2)c1CSc1ccc(Cl)cc1	TDP1 cell CPT inconclusive, DT40 TDP1 no CPT inconclusive
COc1ccc(-n2ncc(C(=O)N3CCN(Cc4ccccc4)CC3)c2C2CCN(C(=O)OC(C)(C)C)CC2)cc1	TDP1 cell CPT 13µM, DT40 TDP1 no CPT 21µM (no result: HT1080 IDH1KD tx, HT1080-NT tox)
CN(CCCNC(=O)c1cc2c(=O)[nH]c3ccccc3c2n1C)Cc1ccccc1	DT40 TDP1 no CPT inconclusive
N#C/C(=C\c1ccc(O)c(O)c1)C(=O)NCCCCc1ccccc1	TDP1 cell CPT 6.7µM, DT40 TDP1 no CPT 8.4µM (no result: HT1080 IDH1KD tx, KB-3-1 tox, KB-V1 MDR tox, HT1080-NT tox)
C=C1CCN([C@H](C(=O)OCc2cccc(C)c2)C(C)C)S(=O)(=O)c2ccccc21	TDP1 cell CPT inconclusive, KB-3-1 tox inconclusive, KB-V1 MDR tox inconclusive, DT40 TDP1 no CPT 14.6µM

Source: PubChem
